# Assay outcomes deposited in PubChem by The Scripps Research Institute Molecular Screening Center.
# PPARg SRC1 recr: PPARgamma-driven SRC-1 recruitment agonism. P37231. AID 631. activation, % at 8 µM. PPARgamma-SRC-1 coactivator recruitment biochemical assay. 200,000 tested, 0.41% active; in the data active means activation above about 19%
# Target sequence (P37231 whole entry, looked up): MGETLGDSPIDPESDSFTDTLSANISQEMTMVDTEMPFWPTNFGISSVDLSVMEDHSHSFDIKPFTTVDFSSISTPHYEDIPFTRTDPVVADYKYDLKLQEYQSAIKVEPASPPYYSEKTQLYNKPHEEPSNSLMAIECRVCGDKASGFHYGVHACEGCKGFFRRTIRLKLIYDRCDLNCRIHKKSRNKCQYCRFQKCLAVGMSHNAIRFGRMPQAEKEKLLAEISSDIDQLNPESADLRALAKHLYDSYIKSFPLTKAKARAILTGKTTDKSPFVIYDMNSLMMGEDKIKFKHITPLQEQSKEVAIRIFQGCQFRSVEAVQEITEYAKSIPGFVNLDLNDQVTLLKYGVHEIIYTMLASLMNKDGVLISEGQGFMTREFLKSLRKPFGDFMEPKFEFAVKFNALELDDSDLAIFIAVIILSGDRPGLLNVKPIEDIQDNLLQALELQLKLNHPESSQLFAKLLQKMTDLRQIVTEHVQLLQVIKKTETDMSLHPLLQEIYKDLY
# PPARg SRC3 recr: promotes SRC-3 coactivator recruitment by human PPARgamma; 200,000 tested, 0.26% active; AID 731; biochemical PPARgamma/SRC-3 coactivator recruitment assay; P37231; activation, % at 8 µM; in the data active means activation above about 23%
# SRC1 TRFRET art: counter-screen for PPARgamma SRC-1 recruitment agonists: TR-FRET artefact; TR-FRET detection artefact counter-screen, emission ratio; stronger effect = higher value; TR-FRET ratio at 8 µM; 99,000 tested, 0.34% active; in the data active means TR-FRET ratio above about 2300
# SRC2 TRFRET art: TR-FRET artefact, counter-screen to PPARgamma/SRC-2 agonist assay | 200,000 tested, 0.4% active | AID 1049 | TR-FRET ratio at 8 µM | stronger effect = higher value; in the data active means TR-FRET ratio above about 2000
# PPARg SRC2 recr: agonists of SRC-2 recruitment by human PPARgamma; AID 1032; PPARgamma LBD-SRC-2 recruitment, biochemical; 200,000 tested, 0.34% active; activation, % at 8 µM
# SRC3 TRFRET art: flags TR-FRET format artefacts in PPARgamma SRC-3 recruitment agonist screen. TR-FRET artefact counter-screen, PPARgamma/SRC-3 format; stronger effect = higher value. TR-FRET ratio at 8 µM. 99,000 tested, 0.39% active; in the data active means TR-FRET ratio above about 2000
# PPARg SRC2 ag: human PPARgamma SRC-2 recruitment agonism, confirmation; shares compounds with PPARg SRC3 recr; biochemical SRC-2 recruitment by PPARgamma; activation, % at 8 µM; 790 tested, 52% active; AID 1297
# PPARg SRC1 conf: confirmation of agonists of SRC-1 recruitment by human PPARgamma | shares compounds with PPARg SRC3 recr | PPARgamma–SRC-1 coactivator recruitment biochemical assay | activation, % at 8 µM | 790 tested, 43% active | AID 1300; in the data active means activation above about 20%
# PPARg SRC3 ag: human PPARgamma SRC-3 recruitment agonism, confirmation. AID 1301. activation, % at 8 µM. shares compounds with PPARg SRC3 recr. 790 tested, 29% active. biochemical PPARgamma-SRC-3 coactivator recruitment, agonist mode; in the data active means activation above about 24%
# Numbers stand for hits; n = inactive; x = no result given. In the library only some 0.9% were active in any assay of this set; here they are far more common. Unless noted, no stated cut-off is given here; in the data, active means activation above about 22%; inactive means the rest.
SMILES,PPARg SRC1 recr,PPARg SRC3 recr,SRC1 TRFRET art,SRC2 TRFRET art,PPARg SRC2 recr,SRC3 TRFRET art,PPARg SRC2 ag,PPARg SRC1 conf,PPARg SRC3 ag
COc1ccc(-c2sc(NC(C)=O)nc2-c2ccccc2)cc1,n,n,n,n,n,n,x,x,x
O=[N+]([O-])c1cnn(-c2nc(-c3ccccc3)cc(C(F)(F)F)n2)c1,n,n,n,n,n,n,x,x,x
O=C(c1ccco1)N1N=C(c2ccc(Cl)cc2)CC1(O)C(F)(F)F (configuration not stated),n,n,n,n,n,n,x,x,x
CC(=O)Sc1nc(-c2ccccc2)[nH]c1S(=O)(=O)c1ccc(C)cc1,22,37,n,n,n,n,n,21,n
Cc1ccc(S(=O)(=O)NNC(=O)C(O)(c2ccccc2C)c2ccccc2C)cc1,n,n,n,n,n,n,x,x,x
COCCn1cnnc1SCC(=O)Nc1ccc(Br)cc1F,n,n,n,n,n,n,x,x,x
O=C(OCn1ncc(Br)c(Br)c1=O)c1ccc(F)cc1,22,44,x,2296,37,x,43,29,31
C=CCOc1ccc(C2C(C(=O)c3cccs3)=C(O)C(=O)N2c2nnc(C)s2)cc1 (configuration not stated),n,n,x,n,n,x,x,x,x
Cc1nn(Cc2ccccc2Cl)c(C)c1NC(=O)CSc1n[nH]c(C)c1[N+](=O)[O-],n,n,n,n,n,n,x,x,x
COc1ccc(OC)c(-n2c(=S)[nH]c3c(sc(=S)n3-c3ccccc3)c2=O)c1,n,n,n,n,n,n,x,x,x
O=C(CN1C(=O)C2CC=CCC2C1=O)Nc1ccc(S(=O)(=O)N2CCOCC2)cc1 (configuration not stated),n,n,n,n,n,n,x,x,x
Cn1c(=O)cc(SCC(=O)N2CCN(Cc3ccc4c(c3)OCO4)CC2)c2ccccc21,50,72,x,2161,33,x,25,n,n
c1csc(CNc2ccc3c(c2)OCCO3)c1,n,n,n,n,n,n,x,x,x
COc1ccccc1N(C)S(=O)(=O)c1ccc(C(=O)OCC(=O)c2c[nH]c3ccccc23)cc1,n,n,n,n,n,n,x,x,x
Cc1nnc(SCC(=O)N2CCN(C(=O)c3ccco3)CC2)n1-c1ccccc1,n,n,n,n,n,n,x,x,x
Cc1ccccc1-c1ccc(C=Nc2c(C)n(C)n(-c3ccccc3)c2=O)o1,24,n,x,2051,35,x,24,n,n
CN(C)c1ccc(N=Cc2ccco2)cc1,67,74,x,2974,85,x,n,n,n
Cc1ccc(CSc2nc3ccsc3c(=O)n2Cc2ccccn2)cc1,n,n,n,n,n,n,x,x,x
Oc1ccccc1CNc1ccc2c(c1)OCCO2,20.6,n,n,n,n,n,n,n,n
CN(C)S(=O)(=O)c1ccc(C(=O)Nc2nc(-c3cccs3)cs2)cc1,n,n,x,n,n,x,x,x,x
O=C(Nc1nc(-c2ccc(S(=O)(=O)N3CCCC3)cc2)cs1)C1COc2ccccc2O1 (configuration not stated),19.8,32.5,x,2533,22.2,x,34.1,27.2,n
COc1ccc2c(C)cc(=S)[nH]c2c1,32,n,2499,1987,22,2185,n,n,n
CSC1=NSC2=NC(=O)/C(=C\c3coc4ccccc4c3=O)C(=N)N12,25,28,n,n,n,n,n,n,n
O=[N+]([O-])c1cc(-c2ccc(/C=N/c3nc4ccccn4c3-c3ccco3)o2)ccc1Cl,n,27.0,x,n,n,x,n,n,n
O=C(NCc1cccnc1)c1ccc(NC(=O)c2cccc([N+](=O)[O-])c2)cc1,n,n,n,n,n,n,x,x,x
SMILES,PPARg SRC1 recr,PPARg SRC3 recr,SRC1 TRFRET art,SRC2 TRFRET art,PPARg SRC2 recr,SRC3 TRFRET art,PPARg SRC2 ag,PPARg SRC1 conf,PPARg SRC3 ag
COc1ccc(/C(O)=C2\C(=O)C(=O)N(c3cc(C)on3)C2c2ccccc2OC)cc1 (configuration not stated),19,n,x,2135,32,x,31,25,n
O=C(CCCCCn1c(=S)[nH]c2ccc(N3CCOCC3)cc2c1=O)NCCc1ccccc1,n,n,n,n,n,n,x,x,x
CCOC(=O)c1c(NC(=O)C(C)N2CCN(C(=O)c3ccco3)CC2)sc2c1CCCC2 (configuration not stated),n,n,x,n,n,x,x,x,x
O=c1c2sccc2n(Cc2cccc(F)c2)c(=O)n1-c1ccc(F)cc1,n,n,n,n,n,n,x,x,x
CCN(CC)CCCNC(=O)CSc1c2c(nc3cc(Cl)ccc13)CCCC2,33,n,2550,2152,34,2400,26,n,n
CC(=O)c1cc(NC(=O)c2ccc(Cl)cc2)c(=O)oc1/C=C/N(C)C,19.7,n,x,n,n,x,n,n,n
COC(=O)N/N=C/c1cc(Cl)cc(Cl)c1OCc1ccc(F)cc1,n,n,n,n,n,n,x,x,x
Cc1ccc(-c2csc3nnc(SCC(=O)Nc4cccc(C)n4)n23)cc1,20.6,n,x,n,n,x,n,n,n
Cc1cc(-c2cccc(Br)c2)c(C#N)c(N)n1,22,n,2711,n,25,n,n,n,n
O=C(Nc1cccc(F)c1)c1ccc2c(c1)OCO2,n,n,x,n,n,x,x,x,x
C(=Nc1cccc2c(N=Cc3ccco3)cccc12)c1ccco1,26,n,n,n,22,n,n,n,n
O=Nc1c(O)[nH]c2ccc(F)cc12,n,n,n,n,n,n,x,x,x
O=C(CSc1nnc(-c2ccc(F)cc2)c2ccccc12)Nc1c(F)cccc1F,n,n,n,n,n,n,x,x,x
COc1ccc2c(c1)oc(=O)c1c3ccccc3[nH]c21,48,41,4961,3710,56,3944,44,33,27
C#CCn1c(=NC(=O)c2ccc(Br)s2)sc2cccc(OC)c21,24.2,32.6,x,4015,30.3,x,45.8,32.1,25.6
Cc1ccc(-c2nnc(CSc3nc(C(C)C)nc4sc(C)c(C)c34)o2)cc1,n,n,x,n,n,x,x,x,x
COc1ccccc1/C(O)=C(\C#N)c1nc2ccccc2[nH]1,n,n,n,n,n,n,x,x,x
Cc1nc2ccc3nc(NC(=O)c4ccc5c(c4)OCCO5)sc3c2s1,117,157,x,2067,n,x,92,71,58
CCn1c(=O)cc(SCC(=O)N2CCN(Cc3ccc4c(c3)OCO4)CC2)c2ccccc21,45,42,x,2608,55,x,27,n,n
Cn1c(N/N=C/c2c[nH]c3ccccc23)nc2ccccc21,n,n,x,n,24,x,n,n,n
CN(C)c1ccc(N/C=C/C(=O)c2ccco2)cc1,n,n,x,n,24,x,n,n,n
Cc1ccc(-n2c(SCC(=O)Nc3cccc(S(N)(=O)=O)c3)nc3ccccc32)cc1,n,n,n,n,n,n,x,x,x
S=c1[nH]nc(-c2ccco2)n1-c1ccc(Cl)cc1,n,n,n,n,22.8,2067,n,n,n
Cc1ccc(Sc2c(C=O)c3ccccc3n2C)cc1,n,n,x,n,n,x,x,x,x
O=C(c1ccc(Cn2c(=S)[nH]c3cc4c(cc3c2=O)OCO4)cc1)N1CCN(c2ccccc2)CC1,n,n,n,n,n,n,x,x,x
